Data: PubChem BioAssay (EPA / NIEHS)
The source made the active and inactive calls. Rule for the calls: active = hit-call score of the fitted dose curve at least 0.9, where 1 is the maximum; inactive = score below 0.9.

How the values were obtained:
[1] = read-out: TIMP metallopeptidase inhibitor 1 (TIMP1), TIMP1 (gene 7076); assay: BSK_hDFCGF_TIMP1: BioMAP Diversity Plus: hDFCGF Assay for TIMP metallopeptidase inhibitor 1 (TIMP1) Biomarker Activity (AID 2283062); settings: primary human foreskin fibroblasts; actives raise or lower the signal
Summary of the method: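 Human foreskin fibroblast primary cultures dosed for 24 h; secreted/surface TIMP-1 quantified by ELISA. Bidirectional curve fitting against DMSO baseline; cytotoxicity tracked in parallel cultures by SRB total-protein staining.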

[2] = read-out: Monokine induced gamma interferon (MIG), CXCL9 (gene 4283); assay: BSK_hDFCGF_MIG: BioMAP Diversity Plus: hDFCGF Assay for Monokine induced gamma interferon (MIG) Biomarker Activity (AID 2283063); settings: primary human foreskin fibroblasts; actives raise or lower the signal
Summary of the method: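 MIG/CXCL9 measured by ELISA 24 h after dosing primary human skin fibroblasts. Activity fitted in both directions against DMSO controls. Cytotoxicity was checked in parallel cultures by SRB staining read at 560 nm.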

[3] = read-out: Matrix Metallopeptidase 1 (MMP1), MMP1 (gene 4312); assay: BSK_hDFCGF_MMP1: BioMAP Diversity Plus: hDFCGF Assay for Matrix Metallopeptidase 1 (MMP1) Biomarker Activity (AID 2283064); settings: primary human foreskin fibroblasts; actives raise or lower the signal
Summary of the method: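 Primary human foreskin fibroblasts exposed to chemicals for 24 h; MMP1 measured by ELISA. Cytotoxicity tracked by SRB staining in parallel cultures; bidirectional fit relative to DMSO.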

[4] = read-out: Vascular cell adhesion molecule 1 (VCAM1), VCAM1 (gene 7412); assay: BSK_hDFCGF_VCAM1: BioMAP Diversity Plus: hDFCGF Assay for Vascular cell adhesion molecule 1 (VCAM1) Biomarker Activity (AID 2283065); settings: primary human foreskin fibroblasts; actives raise or lower the signal;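 for AC50: VCAM-1 protein level quantified by ELISA after 24 h chemical exposure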
Summary of the method: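 Human foreskin fibroblast primary cells dosed with chemical, VCAM-1 measured by ELISA at 24 h. Bidirectional curve fitting relative to DMSO as negative control/baseline.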

[5] = read-out: Intercellular Adhesion Molecule 1 (ICAM1), ICAM1 (gene 3383); assay: BSK_KF3CT_ICAM1: BioMAP Diversity Plus: KF3CT Assay for Intercellular Adhesion Molecule 1 (ICAM1) Biomarker Activity (AID 2283067); settings: primary human keratinocytes with fibroblasts; actives raise or lower the signal
Summary of the method: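 Human keratinocyte–foreskin fibroblast co-culture was treated for 24 h. Cell-surface ICAM-1 was quantified by ELISA, fitted bidirectionally relative to DMSO. Cytotoxicity was checked in parallel cultures by SRB total-protein staining.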

[6] = read-out: Interferon-gamma inducible Protein 10 (IP10), CXCL10 (gene 3627); assay: BSK_KF3CT_IP10: BioMAP Diversity Plus: KF3CT Assay for Interferon-gamma inducible Protein 10 (IP10) Biomarker Activity (AID 2283068); settings: primary human keratinocytes with fibroblasts; actives raise or lower the signal
Summary of the method: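 KF3CT co-culture (keratinocytes + foreskin fibroblasts), 24 h compound, IP-10 by ELISA; bidirectional fit vs DMSO baseline.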

[7] = BSK_KF3CT_SRB: Viability Assessment in the BioMAP Diversity Plus: KF3CT Assay (AID 2283069); settings: primary human keratinocytes with fibroblasts;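 note: total protein by sulforhodamine B staining as a cytotoxicity measure; read 24 h after compound addition; fitted for both signal gain and loss against DMSO baseline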
Summary of the method: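 Human keratinocyte and foreskin fibroblast co-culture exposed to chemical for 24 h. Total protein measured in parallel cultures by 0.1% sulforhodamine B staining after 10% TCA fixation, read at 560 nm; bidirectional fit relative to DMSO.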

[8] = read-out: Interleukin-1 alpha (IL1a), IL1A (gene 3552); assay: BSK_KF3CT_IL1a: BioMAP Diversity Plus: KF3CT Assay for Interleukin-1 alpha (IL1a) Biomarker Activity (AID 2283070); settings: primary human keratinocytes with fibroblasts; actives raise or lower the signal
Summary of the method: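 Primary human keratinocyte plus foreskin fibroblast co-culture, dosed and measured at 24 h in 96-well plates. IL-1a level quantified by ELISA; bidirectional fit relative to DMSO.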

[9] = read-out: TIMP metallopeptidase inhibitor 2 (TIMP2), TIMP2 (gene 7077); assay: BSK_KF3CT_TIMP2: BioMAP Diversity Plus: KF3CT Assay for TIMP metallopeptidase inhibitor 2 (TIMP2) Biomarker Activity (AID 2283071); settings: primary human keratinocytes with fibroblasts; actives raise or lower the signal
Summary of the method: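 Human primary keratinocyte/foreskin fibroblast co-culture dosed with chemical and sampled at 24 h. TIMP-2 levels quantified by ELISA; bidirectional fitting against DMSO negative control as baseline.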

[10] = read-out: Transforming growth factor beta 1 (TGFb1), TGFB1 (gene 7040); assay: BSK_KF3CT_TGFb1: BioMAP Diversity Plus: KF3CT Assay for Transforming growth factor beta 1 (TGFb1) Biomarker Activity (AID 2283072); settings: primary human keratinocytes with fibroblasts; actives raise or lower the signal
Summary of the method: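 Human keratinocyte plus foreskin fibroblast primary co-culture, dosed with chemical for 24 h. TGF-b1 quantified by ELISA. Activity fitted bidirectionally against DMSO negative control as baseline.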

[11] = read-out: C-C motif chemokine 2 (Homo sapiens) (UniProt P13500); assay: BSK_KF3CT_MCP1: BioMAP Diversity Plus: KF3CT Assay for Monocyte Chemoattractant Protein 1 (MCP1/CCL2) Biomarker Activity (AID 2283073); settings: primary human keratinocytes with fibroblasts; actives raise or lower the signal
Summary of the method: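 Human keratinocyte–foreskin fibroblast co-culture; MCP-1 measured by ELISA 24 h after dosing. Bidirectional fit vs DMSO; cytotoxicity tracked by SRB total protein in parallel cultures.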

[12] = read-out: Matrix Metallopeptidase 9 (MMP9), MMP9 (gene 4318); assay: BSK_KF3CT_MMP9: BioMAP Diversity Plus: KF3CT Assay for Matrix Metallopeptidase 9 (MMP9) Biomarker Activity (AID 2283074); settings: primary human keratinocytes with fibroblasts; actives raise or lower the signal;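 for AC50: MMP9 protein level quantified by ELISA in the co-culture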
Summary of the method: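 Human keratinocyte and foreskin fibroblast co-culture exposed to chemicals for 24 h; MMP9 biomarker measured by ELISA, bidirectional fitting relative to DMSO; cytotoxicity tracked by SRB total protein staining in parallel cultures.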

[13] = read-out: urokinase plasminogen activator (uPA), PLAU (gene 5328); assay: BSK_KF3CT_uPA: BioMAP Diversity Plus: KF3CT Assay for urokinase plasminogen activator (uPA) Biomarker Activity (AID 2283075); settings: primary human keratinocytes with fibroblasts; actives raise or lower the signal
Summary of the method: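 Primary human keratinocyte/foreskin fibroblast co-culture exposed to chemical; uPA measured by ELISA at 24 h. Bidirectional fit versus DMSO, with parallel SRB total-protein staining for cytotoxicity.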

[14] = read-out: CD40, CD40 (gene 958); assay: BSK_LPS_CD40: BioMAP Diversity Plus: LPS Assay for CD40 Biomarker Activity (AID 2283076); settings: primary human HUVEC with PBMC; actives raise or lower the signal
Summary of the method: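 HUVEC plus PBMC co-culture stimulated with LPS; CD40 quantified by ELISA 24 h after compound dosing. Fitting was bidirectional relative to DMSO. SRB staining of parallel cultures flagged overt cytotoxicity.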

[15] = read-out: E-selectin (Homo sapiens) (UniProt P16581); assay: BSK_LPS_Eselectin: BioMAP Diversity Plus: LPS Assay for Eselectin Biomarker Activity (AID 2283077); settings: primary human HUVEC with PBMC; actives raise or lower the signal
Summary of the method: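 Human umbilical vein endothelial cells co-cultured with PBMC under LPS stimulation; cell-surface E-selectin measured by ELISA 24 h after dosing. Change in either direction versus DMSO, with SRB total-protein staining in parallel cultures for cytotoxicity.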

[16] = read-out: Interleukin-8 (IL8), CXCL8 (gene 3576); assay: BSK_LPS_IL8: BioMAP Diversity Plus: LPS Assay for Interleukin-8 (IL8) Biomarker Activity (AID 2283078); settings: primary human HUVEC with PBMC; actives raise or lower the signal
Summary of the method: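 Human umbilical vein endothelial cells co-cultured with PBMC, LPS-stimulated, exposed to compound for 24 h. IL-8 quantified by ELISA; fitted in both directions against DMSO, with SRB total-protein staining of parallel cultures for cytotoxicity.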

[17] = BSK_LPS_SRB: Viability Assessment in the BioMAP Diversity Plus: LPS Assay (AID 2283079); settings: primary human HUVEC with PBMC;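 note: total protein by sulforhodamine B absorbance as a cytotoxicity measure; measured one day after compound addition; fitted in both directions against DMSO so loss or gain of signal counts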
Summary of the method: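 Co-culture of human umbilical vein endothelial cells and PBMC, read 24 h after dosing. Total protein by 0.1% SRB staining after 10% TCA fixation, absorbance at 560 nm; bidirectional fit against DMSO.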

[18] = read-out: Interleukin-1 alpha (IL1a), IL1A (gene 3552); assay: BSK_LPS_IL1a: BioMAP Diversity Plus: LPS Assay for Interleukin-1 alpha (IL1a) Biomarker Activity (AID 2283080); settings: primary human HUVEC with PBMC; actives raise or lower the signal
Summary of the method: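 Human umbilical vein endothelial cells co-cultured with PBMC and stimulated with LPS; IL-1a measured by ELISA 24 h after dosing. Bidirectional fitting against DMSO; cytotoxicity checked by SRB staining in parallel cultures.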

Measured: AC50

Chain of E-selectin (Homo sapiens) (P16581 whole entry, looked up): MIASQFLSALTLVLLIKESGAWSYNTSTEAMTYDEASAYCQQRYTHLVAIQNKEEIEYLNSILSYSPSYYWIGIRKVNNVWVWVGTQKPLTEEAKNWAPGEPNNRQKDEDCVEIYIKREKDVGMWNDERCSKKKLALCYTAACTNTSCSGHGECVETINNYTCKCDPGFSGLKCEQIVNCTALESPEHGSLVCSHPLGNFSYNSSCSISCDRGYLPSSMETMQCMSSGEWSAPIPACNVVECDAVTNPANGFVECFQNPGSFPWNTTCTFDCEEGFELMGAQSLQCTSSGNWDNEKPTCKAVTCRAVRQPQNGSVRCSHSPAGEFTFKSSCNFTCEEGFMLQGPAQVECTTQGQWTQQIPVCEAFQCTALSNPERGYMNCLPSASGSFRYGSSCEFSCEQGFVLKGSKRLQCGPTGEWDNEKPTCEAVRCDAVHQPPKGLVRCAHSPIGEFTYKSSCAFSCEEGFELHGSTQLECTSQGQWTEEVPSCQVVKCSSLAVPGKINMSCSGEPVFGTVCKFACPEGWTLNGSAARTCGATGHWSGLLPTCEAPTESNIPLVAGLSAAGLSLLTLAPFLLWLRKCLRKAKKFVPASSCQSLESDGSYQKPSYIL

CS/C(C)=N/OC(=O)N(C)SN(C)C(=O)O/N=C(\C)SC
inactive: [1] | [3] | [4]
active: [2] 11 µM | [5] 11.1 µM | [6] 12.4 µM | [7] 12.5 µM | [8] 17.8 µM | [9] 14.5 µM | [10] 13.3 µM | [11] 12.6 µM | [12] 17.1 µM | [13] 16.9 µM | [14] 15.8 µM | [15] 34.7 µM | [16] 30.8 µM | [17] 29.8 µM | [18] 15.6 µM

COC(=O)N(OC)c1ccccc1COc1ccn(-c2ccc(Cl)cc2)n1
active: [3] 4.62 µM | [6] 6.72 µM | [8] 3.97 µM | [11] 2.56 µM | [12] 3.97 µM | [14] 20 µM | [15] 6.89 µM | [16] 3.97 µM | [17] 10.1 µM
inactive: all other assays above

CCOC(=O)C(Cl)Cc1cc(-n2nc(C)n(C(F)F)c2=O)c(F)cc1Cl (stereo not drawn)
inactive: all assays above

CCOC(=O)CC(SP(=S)(OC)OC)C(=O)OCC (stereo not drawn)
inactive: all assays above

C=CCC1=C(C)[C@@H](OC(=O)[C@@H]2[C@@H](C=C(C)C)C2(C)C)CC1=O
active: [1] 32.1 µM | [2] 31.6 µM | [3] 31 µM | [4] 29.6 µM | [7] 20 µM | [12] 32.6 µM | [14] 29.2 µM | [15] 32.4 µM | [16] 26.3 µM | [17] 36.2 µM | [18] 32.3 µM
inactive: [5] | [6] | [8] | [9] | [10] | [11] | [13]

Cc1cc(Cl)ccc1OCC(=O)O
inactive: all assays above
